Source: PubChem (National Center for Advancing Translational Sciences (NCATS))
JMJD2A Tudor inh: blocks the human JMJD2A Tudor domain | AID 504339 | hit rate 4.4% among 390,000 | Potency, µM (highest dose often 114 µM), inactives show top-dose activity change, negative = inhibition, actives largely listed as inhibitors | AlphaScreen JMJD2A-Tudor / H3K4me3 peptide binding; further: on the % scale 0 is the no-effect control and ±100 the full control effect; nearly all actives have a fitted effect of over 50% in size
G9a block: inhibitors of human histone lysine methyltransferase G9a | Q96KQ7 | G9a H3K9 monomethylation, AlphaScreen, 2 h | Potency, µM (top dose mostly 102 µM), inactives show at the highest dose activity, negative = inhibition, usual class: inhibitors | hit rate 8.8% among 350,000 | AID 504332; further: on the % scale 0 is the no-effect control and ±100 the full control effect; nearly all actives have a fitted effect of over 75% in size
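Methyltransferase reactions run at room temperature for 2 h (20 nM enzyme, 500 nM biotin-H3K9 peptide, 20 uM SAM) after a 15 min compound preincubation; product detected by AlphaScreen beads and anti-H3K9me1 antibody.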
BAZ2B block: inhibitors of human BAZ2B bromodomain | hit rate 4.4% among 360,000 | Potency, µM (doses to about 114 µM), without a hit: top-dose activity change, negative = inhibition, hits mostly inhibitors | Q9UIF8 | AlphaScreen BAZ2B-H3K14Ac peptide displacement; further: on the % scale 0 is the no-effect control and ±100 the full control effect; nearly all actives have a fitted effect of over 60% in size
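Compounds, titrated to a top concentration of 110 uM, were incubated 30 min at room temperature with preformed BAZ2B/acetyl-K14 H3 peptide complex (50 nM each). Proximity signal was measured by AlphaScreen after 20 min with beads.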
L3MBTL1 block: L3MBTL1 (human) inhibition | hit rate 0.66% among 230,000 | AlphaScreen L3MBTL1–H3K9me1 peptide binding | Q9Y468 | Potency, µM (titrated, usually from 57.1 µM), without a hit: at the highest dose activity, negative = inhibition, most hits filed as inhibitors; further: on the % scale 0 is the no-effect control and ±100 the full control effect; nearly all actives have a fitted effect of over 60% in size
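L3MBTL1 50 nM + b-AHA-H3(1-15)K9me1 75 nM, 30 min RT; compound added, 30 min RT; streptavidin donor/Ni-chelate acceptor beads 10 ug/mL each final, 30 min RT dark; AlphaScreen read.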
HP1b binding inh: inhibitors of HP1-beta chromodomain binding to methylated histone tails; P83916; AlphaScreen HP1-beta / biotin-H3K9me3 peptide binding; Potency, µM (top dose mostly 114 µM), inactives show at the top dose activity change, negative = inhibition, most hits filed as inhibitors; hit rate 0.56% among 390,000; AID 540317; further: nearly all actives have a fitted effect of over 70% in size
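HP1-beta protein (50 nM final) preincubated 30 min at room temperature with biotinylated H3(1-18)K9me3 peptide (50 nM) in PBS pH 7.4, 0.01% Tween-20, then compound added for 30 min. AlphaScreen streptavidin donor/nickel chelate acceptor beads (10 ug/mL final), 30 min dark, luminescence read.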
Sfp PPTase inh: Sfp phosphopantetheinyl transferase inhibition; Biochemical Sfp PPTase activity, qHTS; Potency, µM, inactives show largest response in the series, negative = inhibition, most hits filed as inhibitors; hit rate 3.5% among 310,000;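 further: the enzyme is Sfp with the accession as filed and its product quenches rhodamine fluorescence; 0% = enzyme reaction without inhibitor and -100% = no enzyme wells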
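After 15 min at room temperature with compound, 15 nM Sfp received 5 uM rhodamine-CoA plus 12.5 uM BHQ-2-ybbR (50 mM Hepes pH 7.6, 10 mM MgCl2). Rate came from the fluorescence difference over 30 min, ex 525/em 598 nm.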
* hit, by the source's call; ? = inconclusive; . = no result given; [ ] = remark or other dose. Only some compounds are listed: those with a hit (about 12% of all), similar ones and a draw of the others. The call rests on the fitted dose curve; in most records, active means well fitted curve in the direction sought with a large enough effect; inconclusive means small, poorly fitted or top-dose-only effect, or another doubt; inactive means no such curve, though single readings can be large; an effect the other way counts as inactive or inconclusive. Potency means the concentration at half of the fitted maximal effect.

SMILES	JMJD2A Tudor inh	G9a block	BAZ2B block	L3MBTL1 block	HP1b binding inh	Sfp PPTase inh
Cc1cc2c(cc1NS(=O)(=O)c1ccc(Br)cc1)n(C)c(=O)c(=O)n2C	-4%	12%[59 µM]	-7%	.	0%	.
Cc1cccc(NC(=O)c2sc3nc(-c4ccc(F)cc4)cn3c2C)n1	-15%	-26%[59 µM]	-48%	9%	27%	50µM*
Oc1ccc(/C(Cc2ccc3ccccc3n2)=N\Nc2ccccc2)c(O)c1	50µM*	7.9µM*	?	.	71µM*	-30%
Cc1cc2c(s1)c1cnn(Cc3cccc([N+](=O)[O-])c3)c(=O)c1n2C	-15%	.	.	.	.	.
COc1cccc(-c2nnc(SCC(=O)NC3CCCCC3)o2)c1	-15%	8.9µM*	-6%	.	-13%	.
CCn1c(CNC(=O)c2ccc(OC)cc2)nnc1SCC(=O)Nc1cccc(C)c1	-21%	5%[59 µM]	-6%	.	17%	.
Cc1cc(N2CCN(C)CC2)nc2ccc(NC(=S)N3CCN(c4ccc(Cl)cc4)CC3)cc12	-30%	40µM*	-29%	.	-18%	45µM*
S=C(c1ccc(OCc2ccccc2)cc1)N1CCCC1	-1%	15%	-34%	-12%	32%	7%
CCCCN(CC)C(=O)c1cc2c(=O)n3ccccc3nc2n1C	-22%	-7%[59 µM]	-4%	.	1%	.
Cc1ccc2c(c1)c1c(n2CC(O)Cn2ccnc2C)C(=O)CCC1 (stereo not drawn)	-24%	-7%[59 µM]	-8%	-4%	10%	22%
C[C@H]1Cc2c(COc3ccccc3)nc3c(c2CO1)CN(S(=O)(=O)c1ccc2c(c1)OCCN2C)CC3	.	.	.	.	.	7%
CCOC(=O)c1c[nH]c2ccc3ccccc3c2c1=O	-15%	-100%	-34%	-3%	19%	-4%
CN(Cc1ccccc1)C(=O)c1ccc2c(c1)N(Cc1ccccc1F)C(=O)c1ccccc1S2(=O)=O	-16%	-40%[59 µM]	-12%	.	19%	.
O=[N+]([O-])c1cccc(C2=N[C@@H](Cc3ccccc3)CO2)c1	.	?	.	.	.	-20%
Cc1ccc(NC(=O)Cn2c(=O)n(-c3ccccc3)c(=O)c3ccc(C(=O)NCc4ccc5c(c4)OCO5)cc32)c(C)c1	-1%	11%[59 µM]	.	.	39%	.
Cc1ccc(C)c(Cn2c(SCC(=O)N(C)Cc3ccccc3)nc3ccccc32)c1	-4%	4%[12.7 µM]	-14%	.	36%	.
COc1ccc(C2=CC3=C(Br)C(=O)C(C)(OC(=O)C4CCCC4)C(=O)C3=CO2)cc1 (stereo not drawn)	50µM*	21%[12.7 µM]	79µM*	.	?	-5%
CCCCCOC(=O)CSc1nc2sc3c(c2c(=O)n1Cc1ccccc1)CC(C)(CC)OC3 (stereo not drawn)	-3%	14%[59 µM]	4%	.	39%	.
CCOc1cc(CNc2ccccc2)cc(Br)c1OCc1ccccc1F	10%	13%[12.7 µM]	4%	.	73%	1%
COc1ccc(N2CCN(c3cc(C)c4ccc(C)cc4n3)CC2)cc1	?	8.9µM*	-38%	?	?	-7%
Cc1cc(N)c2cc(NC(=O)Nc3ccc4nc(C)cc(N)c4c3)ccc2n1	.	.	.	.	.	7.9µM*
COc1ccc(-c2cn(/N=C/c3ccc(Cl)cc3Cl)c(N)n2)cc1	-19%	35µM*	-12%	.	3%	2%
Cc1cccc(NC(=O)C(=O)c2cc(C)n(-c3ccccc3)c2C)c1C	-15%	-32%[59 µM]	-3%	.	29%	.
CC(=O)OC[C@@H]1O[C@@H](O/N=C2/C[C@@H](O)[C@@H](O)[C@@H]3[C@@H]4C(=O)N(Cc5ccccc5)C(=O)[C@H]4CC[C@@H]23)[C@H](OC(C)=O)[C@H](OC(C)=O)[C@@H]1OC(C)=O	.	.	.	.	.	0%
Cc1cc2cc(CNC(=O)c3ccc(S(=O)(=O)N4CCCCC4)cc3)ccc2n1C	-8%	50µM*	-32%	.	31%	?
SMILES	JMJD2A Tudor inh	G9a block	BAZ2B block	L3MBTL1 block	HP1b binding inh	Sfp PPTase inh
Cc1ccc(CN2CCN(/N=C/c3ccc(Cl)c([N+](=O)[O-])c3)CC2)cc1	45µM*	14µM*	14µM*	.	?	3%
CN(C)CC(C)(C)CNS(=O)(=O)c1ccc(Cl)cc1	-8%	-63%	.	.	40%	10%
CSc1ccc(CCNC(=O)CN2C(=O)COc3ccc(S(=O)(=O)N4CCCCCC4)cc32)cc1	-28%	-12%[59 µM]	-39%	.	15%	.
COc1ccc(-n2c(SCC(=O)NCc3ccc(Cl)cc3)nc3ccsc3c2=O)cc1	-8%	-29%[59 µM]	-10%	.	29%	.
CCOc1cc(C=O)ccc1OCC(=O)N1CCCC1	-11%	0%	12%	0%	47%	13%
COc1cccc(/C=N/NC(=O)c2ccc(=O)n(C)c2)c1O	56µM*	16%[59 µM]	?	-6%	17%	14%
CCSc1ncc(/C=N/Nc2ccc(F)cc2)n1C	?	25µM*	?	-15%	-12%	0%
COC(=O)c1ccc(O)c(Sc2cc(C(=O)OC)ccc2O)c1	-3%	10µM*	8%	6%	41%	?
CCn1nnc(NC(=O)c2ccc(-c3ccc(Cl)cc3)o2)n1	?	45µM*	-6%	-4%	33%	?
c1ccc(C2=Nn3c(Cn4nnc5ccccc54)nnc3SC2)cc1	-7%	?	-5%	-2%	27%	24%
CCN1C(=O)/C(=C2\C=Cc3cc(C)ccc3N2CC)OC1=S	?	?	?	?	?	1%
C/C(=N\OCc1nc2ccccc2c(=O)n1/N=C/c1cc([N+](=O)[O-])ccc1O)c1ccccc1	-29%	40µM*	-38%	.	-5%	2%
COc1cccc(-c2nc(CS(=O)(=O)CC(=O)NCCc3ccc(Cl)cc3)c(C)o2)c1	-16%	-32%[59 µM]	-16%	.	31%	.
S=c1[nH]nc(CCc2ccccc2)n1Cc1ccccc1	?	3.5µM*	8%	2%	20%	-8%
CCCOC(c1ccccc1)(c1ccccc1)C(Oc1nc(C)cc(C)n1)C(=O)O (stereo not drawn)	-4%	71µM*	-16%	.	31%	3%
COc1ccc(/C=N/OCC(=O)OCC(=O)N(C)c2ccccc2)cc1	-2%	50µM*	-2%	3%	21%	.
Brc1cccc(-c2nnn3c2nc(N2CCCCC2)c2ccccc23)c1	18%	57%[59 µM]	29%	.	122%	.
COc1ccc(-c2cc(C(F)(F)F)c3c(=O)n(-c4ccccc4)[nH]c3n2)cc1	56µM*	13µM*	?	-7%	-38%	-26%
NC(=O)c1ccc(N2CCCCC2)c(N2C(=O)C3CC=CCC3C2=O)c1 (stereo not drawn)	-5%	1%[12.7 µM]	50µM*	-1%	22%	7%
S=C(NNc1ccc2ccccc2c1)NC1CCCCC1	4µM*	11µM*	8.9µM*	?	28µM*	7%
CCOc1ccc(NC(=O)Cn2nc(-c3ccncc3)ccc2=O)cc1	-3%	12%[59 µM]	5%	.	13%[57 µM]	.
COc1ccc(Cc2n[nH]c(=S)n2C)cc1Br	20µM*	?	11%	-22%	5%	?
CCCCC[C@H](O)/C=C/C=C\C/C=C\CCCCCCC(=O)O	.	.	.	.	.	6%
